Source: PubChem BioAssay (NCI)
About 83,000 compounds went through this panel and 20% of them were active in at least one assay; those are over-represented in the sample as a whole.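 Compound tested at a single concentration for 48 hours in 96-well plates; a percent growth value below 10 was scored as active.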 Active and inactive are the calls of the source.

Columns and labels:
Test in all cases: NCI-60 one-dose screen, 48 h (100 = growth as untreated, 0 = no growth, -100 = all killed)
NCI-H226 lung = settings: 10 µM
NCI-H460 lung = settings: 10 µM unless noted
HOP-92 NSCLC = settings: 10 µM unless noted
NCI-H522 lung = settings: 10 µM
A549/ATCC NSCLC = settings: 10 µM unless noted
786-0 renal = settings: 10 µM unless noted
COLO 205 colon = settings: 10 µM unless noted
DU-145 prostate = settings: 10 µM unless noted
K-562 leukemia = settings: 10 µM unless noted
MALME-3M melanoma = settings: 10 µM unless noted
MDA-MB-231 breast = settings: 10 µM unless noted
RXF 393 renal = settings: 10 µM unless noted
SF-268 CNS = settings: 10 µM unless noted
SF-295 CNS = settings: 10 µM unless noted
SF-539 CNS = settings: 10 µM unless noted
UACC-257 melanoma = settings: 10 µM unless noted
M14 melanoma = settings: 10 µM unless noted
HOP-62 NSCLC = settings: 10 µM unless noted
NCI-H322M lung = settings: 10 µM unless noted

Measured: growth

O=C1C2CC3C(CC2C(=O)[N]1[Sn]([c]1ccccc1)([c]1ccccc1)[c]1ccccc1)C1(Cl)C(Cl)=C(Cl)C3(Cl)C1(Cl)Cl (stereo not given)
active: NCI-H226 lung -43.5% | NCI-H460 lung -81.6% | HOP-92 NSCLC -96.1% | NCI-H522 lung -94.2% | A549/ATCC NSCLC -97.2% | 786-0 renal -86.2% | COLO 205 colon -86.7% | DU-145 prostate -94.5% | K-562 leukemia -30.8% | MALME-3M melanoma -91.8% | MDA-MB-231 breast -94.7% | RXF 393 renal -76.1% | SF-268 CNS -88.7% | SF-295 CNS -86.8% | SF-539 CNS -99.9% | UACC-257 melanoma -99.3% | M14 melanoma -94%

FC(F)(F)c1cc(CNc2ncc(Br)c(Cl)n2)cc(C(F)(F)F)c1
inactive: NCI-H226 lung 90.3% | HOP-62 NSCLC 90.2% | NCI-H460 lung 107% | HOP-92 NSCLC 84.3% | NCI-H522 lung 74.2% | A549/ATCC NSCLC 101% | 786-0 renal 90.4% | COLO 205 colon 98.4% | DU-145 prostate 107% | K-562 leukemia 89.1% | MALME-3M melanoma 75.8% | MDA-MB-231 breast 121% | RXF 393 renal 86% | SF-268 CNS 102% | SF-539 CNS 97% | UACC-257 melanoma 96.4% | M14 melanoma 98.1%

O=[N+]([O-])c1ccc(O)c2ncccc12
inactive: NCI-H322M lung 31.6% | HOP-62 NSCLC 50.9% | NCI-H460 lung 23.2% | HOP-92 NSCLC 67.4% | NCI-H522 lung 51.6% | A549/ATCC NSCLC 46.6% | 786-0 renal 66.5% | COLO 205 colon 80.5% | DU-145 prostate 75.8% | MALME-3M melanoma 52.2% | MDA-MB-231 breast 46% | RXF 393 renal 92.4% | SF-268 CNS 50.2% | SF-295 CNS 24.5% | SF-539 CNS 42.2% | UACC-257 melanoma 73.6% | M14 melanoma 47.3%

Cc1nn(-c2ccccc2)c2nc3nc4c(c(N)c3c(-c3ccc(Cl)cc3)c12)CCC4
inactive: NCI-H226 lung 94.1% | HOP-62 NSCLC 101% | NCI-H460 lung 72.7% | HOP-92 NSCLC 80.4% | NCI-H522 lung 102% | A549/ATCC NSCLC 84.8% | 786-0 renal 74% | COLO 205 colon 67% | DU-145 prostate 90.1% | K-562 leukemia 27.7% | MALME-3M melanoma 109% | MDA-MB-231 breast 88.1% | RXF 393 renal 79.9% | SF-268 CNS 102% | SF-295 CNS 92.1% | SF-539 CNS 90% | UACC-257 melanoma 91.4% | M14 melanoma 98.6%

COc1nc2c(cc1S(=O)(=O)c1ccccc1)CCc1c-2cnn1-c1ccccc1Cl
inactive: NCI-H226 lung 51.8% | HOP-62 NSCLC 69.9% | NCI-H460 lung 67% | NCI-H522 lung 15.3% | 786-0 renal 51.6% | COLO 205 colon 70.4% | DU-145 prostate 90.8% | K-562 leukemia 54.3% | MALME-3M melanoma 97.4% | MDA-MB-231 breast 70.2% | RXF 393 renal 52.6% | SF-268 CNS 74.1% | SF-295 CNS 63% | SF-539 CNS 60.5% | UACC-257 melanoma 72.6% | M14 melanoma 68.9%
active: HOP-92 NSCLC -1.3%

C=CC[P+](c1ccccc1)(c1ccccc1)c1ccccc1
active: UACC-257 melanoma -3.34%
inactive: NCI-H226 lung 74.1% | HOP-62 NSCLC 81.7% | NCI-H460 lung 53.5% | HOP-92 NSCLC 25.4% | NCI-H522 lung 15.1% | 786-0 renal 84.5% | COLO 205 colon 32.8% | DU-145 prostate 79.4% | K-562 leukemia 27.2% | MALME-3M melanoma 47.8% | MDA-MB-231 breast 67.9% | RXF 393 renal 95.3% | SF-268 CNS 79.2% | SF-295 CNS 80% | SF-539 CNS 61.1% | M14 melanoma 62.4%

O=C(C[Si](CC(=O)c1cccc(C(F)(F)F)c1)CC(=O)c1cccc(C(F)(F)F)c1)c1cccc(C(F)(F)F)c1
inactive: NCI-H322M lung 74.5% | HOP-62 NSCLC 95.6% | NCI-H522 lung 68.7% | A549/ATCC NSCLC 49% | 786-0 renal 75.8% | COLO 205 colon 98.4% | DU-145 prostate 33.2% | MALME-3M melanoma 77.2% | MDA-MB-231 breast 86.3% | RXF 393 renal 102% | SF-268 CNS 40% | SF-539 CNS 107% | UACC-257 melanoma 81.8% | M14 melanoma 89.4%
active: NCI-H460 lung 8.35% | HOP-92 NSCLC -27.9% | K-562 leukemia 4.55% | SF-295 CNS 2.69%

Cc1nc(NC(=O)COc2cccc(/C=C3\COc4ccccc4C3=O)c2)sc1C
active: NCI-H460 lung 9.93% | HOP-92 NSCLC -20.3% | NCI-H522 lung -49.6% | K-562 leukemia -65.2% | MALME-3M melanoma -68.1% | MDA-MB-231 breast 0.962% | SF-268 CNS -63.3% | SF-539 CNS -63.9% | UACC-257 melanoma -49% | M14 melanoma -79.4%
inactive: NCI-H322M lung 58.6% | HOP-62 NSCLC 71.9% | A549/ATCC NSCLC 30.1% | 786-0 renal 72.1% | COLO 205 colon 16.6% | DU-145 prostate 63.1% | SF-295 CNS 25.3%

COc1ccc(-c2nc(Nc3ccc(F)cc3)nc(Nc3ccc4c(c3)nc(C)n4Cc3ccccc3)n2)cc1
inactive: NCI-H322M lung 82.4% | HOP-62 NSCLC 53.3% | NCI-H460 lung 30.3% | HOP-92 NSCLC 39.7% | NCI-H522 lung 55.4% | 786-0 renal 46.7% | COLO 205 colon 28.2% | DU-145 prostate 54.7% | K-562 leukemia 16.1% | MALME-3M melanoma 52.8% | MDA-MB-231 breast 31.2% | RXF 393 renal 35.7% | SF-268 CNS 46.9% | SF-295 CNS 49% | SF-539 CNS 67.8% | UACC-257 melanoma 43.8% | M14 melanoma 38.9%
